In PubChem BioAssay AID1159577 (Broad Institute, 2015):
The whole screen tested about 1,300 compounds, of which about 240 (18%) were called active. Another 8% or so got no clear call; they are omitted. How the calls were made is not given here. These entries were drawn from the full list. Measured potencies and affinities stand elsewhere.

experiment: HepG2 cell cytotoxicity, dose response, cytotoxicity control, cherry-picked samples (AID 1159577); conditions: HepG2 cytotoxicity counterscreen, plate reader; series mostly up to 19.5 µM

SMILES	outcome
C[C@@H]1CN([C@@H](C)CO)C(=O)c2cccc(NC(=O)c3cnccn3)c2O[C@@H]1CN(C)Cc1ccc(-c2ccccc2)cc1	inactive
COc1ccc(NC(=O)N2CCC3(CC2)CN(C(=O)C2CCC2)[C@@H](CO)c2c3c3ccc(OC)cc3n2C)cc1	inactive
C[C@H](CO)N1C[C@H](C)[C@@H](CN(C)C(=O)[C@H](C)c2ccccc2)OCc2ccccc2-c2c(n(C)c3ccccc23)C1=O	inactive
C[C@@H]1CN([C@@H](C)CO)C(=O)c2c(c3ccccc3n2C)-c2ccccc2CO[C@@H]1CN(C)C(=O)[C@H](C)c1ccccc1	inactive
CO[C@@H]1CN(C)C(=O)c2ccc(NC(=O)NC(C)C)cc2OC[C@@H](C)N(Cc2ccccc2)C[C@H]1C	inactive
COc1cccc(NC(=O)N2[C@H](CO)[C@H](c3ccccc3)[C@H]2CNCC(C)C)c1	inactive
COc1ccc(-c2ccccc2[C@H]2[C@@H](C#N)N(C(=O)NC3CCCC3)[C@H]2CO)cc1	inactive
COc1ccc(NC(=O)Nc2ccc3c(c2)CC(=O)N([C@H](C)CO)C[C@H](C)[C@@H](CN(C)CC2CCCCC2)O3)cc1	inactive
C[C@H](CO)N1C[C@H](C)[C@H](CN(C)CC2CC2)Oc2ccc(NS(=O)(=O)c3ccc(Cl)cc3)cc2CC1=O	inactive
C[C@@H]1CN([C@@H](C)CO)C(=O)c2cc(NC(=O)Nc3ccc(C(F)(F)F)cc3)ccc2O[C@H]1CN(C)C(=O)Nc1cccc2ccccc12	inactive
C[C@H](CO)N1C[C@H](C)[C@H](CN(C)CC2CC2)Oc2ccc(NC(=O)Nc3cccc4ccccc34)cc2CC1=O	inactive
C[C@@H]1CN([C@@H](C)CO)C(=O)c2cc(NC(=O)C3CC3)ccc2O[C@H]1CN(C)CC1CCCCC1	inactive
C[C@@H]1CN([C@@H](C)CO)C(=O)Cc2cc(NC(=O)Nc3ccc4c(c3)OCO4)ccc2O[C@@H]1CN(C)CC1CC1	inactive
COc1ccc(C#Cc2ccc3c(c2)O[C@@H](CN(C)S(=O)(=O)c2ccccc2F)[C@@H](C)CN([C@H](C)CO)S3(=O)=O)cc1	inactive
OC[C@@H]1[C@@H](c2ccccc2)C2(CN(CC3CC3)C2)N1Cc1ccc(F)cc1	inactive
COCC(=O)Nc1ccc2c(c1)C(=O)N(C)C[C@H](OC)[C@H](C)CN(Cc1cc(F)ccc1F)[C@H](C)CO2	inactive
COc1ccc(S(=O)(=O)N(C)C[C@@H]2Oc3c(NC(=O)Nc4cccc5ccccc45)cccc3C(=O)N([C@H](C)CO)C[C@@H]2C)cc1	inactive
C[C@H](CO)N1C[C@H](C)[C@@H](CN(C)Cc2ccc(-c3ccccc3)cc2)Oc2c(NC(=O)c3ccc(-c4nccs4)cc3)cccc2C1=O	inactive
COc1ccc(S(=O)(=O)N(C)C[C@H]2Oc3c(NC(=O)Nc4cccc5ccccc45)cccc3C(=O)N([C@@H](C)CO)C[C@H]2C)cc1	inactive
COc1ccc(NC(=O)N(C)C[C@H]2Oc3c(NC(=O)Nc4ccccc4)cccc3C(=O)N([C@@H](C)CO)C[C@H]2C)cc1	inactive
COc1ccc(S(=O)(=O)Nc2cccc3c2O[C@H](CN(C)Cc2ccc(-c4ccccc4)cc2)[C@@H](C)CN([C@H](C)CO)C3=O)cc1	inactive

SMILES	outcome
COc1ccc(CN(C)C[C@@H]2Oc3c(NC(=O)c4ccc(-c5nccs5)cc4)cccc3C(=O)N([C@@H](C)CO)C[C@H]2C)cc1	inactive
COc1ccc2c3c([nH]c2c1)[C@H](CO)N(Cc1ccc(F)cc1)CC31CCN(C(C)=O)CC1	inactive
CNC[C@H]1Oc2ncc(-c3ccc(OC)cc3)cc2C(=O)N([C@H](C)CO)C[C@H]1C	inactive
C[C@@H]1CN([C@@H](C)CO)C(=O)c2cc(NC(=O)Nc3ccc4c(c3)OCO4)ccc2O[C@H]1CN(C)C(=O)Nc1cccc2ccccc12	inactive
C[C@H]1CN([C@@H](C)CO)S(=O)(=O)c2ccc(C#Cc3ccncc3)cc2O[C@H]1CN(C)S(=O)(=O)c1ccc(F)cc1	inactive
C[C@@H]1CN([C@@H](C)CO)S(=O)(=O)c2ccc(/C=C/c3ccccc3)cc2O[C@H]1CN(C)Cc1cccnc1	inactive
C[C@@H]1CN([C@@H](C)CO)S(=O)(=O)c2ccc(/C=C/c3ccccc3)cc2O[C@H]1CN(C)C(=O)C1CC1	inactive
COc1ccccc1S(=O)(=O)N(C)C[C@@H]1Oc2cc(C#CCC(C)C)ccc2S(=O)(=O)N([C@@H](C)CO)C[C@@H]1C	inactive
COc1ccccc1S(=O)(=O)N(C)C[C@@H]1Oc2cc(C#CCC(C)C)ccc2S(=O)(=O)N([C@@H](C)CO)C[C@H]1C	inactive
COc1ccc(NC(=O)N(C)C[C@H]2Oc3cc(C#CCC(C)C)ccc3S(=O)(=O)N([C@H](C)CO)C[C@H]2C)cc1	inactive
COc1cccc(NC(=O)N(C)C[C@@H]2Oc3cc(C#Cc4ccc(F)cc4)ccc3S(=O)(=O)N([C@H](C)CO)C[C@@H]2C)c1	inactive
CC(C)CC#Cc1ccc2c(c1)O[C@H](CN(C)S(=O)(=O)c1ccc(F)cc1)[C@@H](C)CN([C@@H](C)CO)S2(=O)=O	inactive
COc1cccc(NC(=O)N(C)C[C@@H]2Oc3cc(C#Cc4ccc(F)cc4)ccc3S(=O)(=O)N([C@@H](C)CO)C[C@@H]2C)c1	inactive
CCCC(=O)N1CCC2(CC1)CN[C@@H](CO)c1[nH]c3cc(OC)ccc3c12	inactive
N#C[C@@H]1[C@H](c2ccccc2C2=CCCCC2)[C@@H](CO)N1S(=O)(=O)c1ccccc1	inactive
COc1ccc(C#Cc2ccc3c(c2)[C@@H]2[C@@H](CCN2C(=O)C2CC2)[C@H](CO)N3)cc1	inactive
COCC(=O)N1CC2(C1)CN(Cc1cccc(Cl)c1)[C@@H](CO)c1[nH]c3cc(OC)ccc3c12	inactive
CCC(=O)Nc1ccc2c(c1)OC[C@H](C)N(Cc1ccccn1)C[C@H](C)[C@H](OC)CN(C)C2=O	inactive
CN(C)CC#Cc1cccc(-c2nc(C(=O)N[C@@H]3CCN(Cc4ccccc4)C3)cc3c2[C@H](CCO)N(S(=O)C(C)(C)C)C3)c1 (stereo partly specified)	inactive
COc1ccc(C#Cc2ccc3c(c2)O[C@@H](CN(C)S(=O)(=O)c2ccccc2F)[C@@H](C)CN([C@@H](C)CO)S3(=O)=O)cc1	inactive
